Where “and” joins values, the source holds several entries; their conditions need not be identical. Equal values may be shown once. Records with an inconclusive call do not appear. Calls of active or inactive are those of the source. Calls follow the shape of the dose curve; as a rule, active = well fitted curve in the direction sought with a large enough effect; inconclusive = small, poorly fitted or top-dose-only effect, or another doubt; inactive = no such curve, though single readings can be large; an effect the other way counts as inactive or inconclusive. Peptide text beside a SMILES is read from it.
Key:
[1] = molecular target: Cellular tumor antigen p53 (Homo sapiens) (UniProt P04637); experiment: Primary qHTS for small molecule compounds that upregulate eGFP-tagged delta133p53alpha (in N-terminal) cells. (AID 2060322); conditions: NCI-H358 eGFP-delta133p53alpha fluorescence, 24 h; activation: hits give high values;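 also: 0% = DMSO vehicle and 100% = reference activator; nearly all actives have a fitted effect of over 75% in size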
Cellular tumor antigen p53 (Homo sapiens), sequence (P04637 whole entry, looked up): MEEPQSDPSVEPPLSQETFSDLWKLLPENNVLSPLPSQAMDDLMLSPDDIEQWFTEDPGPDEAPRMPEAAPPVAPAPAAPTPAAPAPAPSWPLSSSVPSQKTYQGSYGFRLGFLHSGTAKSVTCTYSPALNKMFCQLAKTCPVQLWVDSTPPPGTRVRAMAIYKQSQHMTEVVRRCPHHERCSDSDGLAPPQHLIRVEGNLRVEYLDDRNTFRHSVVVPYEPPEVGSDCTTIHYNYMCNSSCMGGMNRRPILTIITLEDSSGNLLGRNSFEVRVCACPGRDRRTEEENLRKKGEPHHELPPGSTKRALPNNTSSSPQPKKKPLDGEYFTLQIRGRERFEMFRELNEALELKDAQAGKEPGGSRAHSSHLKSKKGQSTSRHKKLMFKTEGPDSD
Outline: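 NCI-H358 cells pre-induced 24 h with 10 ng/ml doxycycline to express N-terminal eGFP-delta133p53alpha, then dosed 24 h at 37C without doxycycline; fixed, Hoechst-stained, GFP intensity by laser scanning cytometry, normalized to DMSO (0%) and 57.5 uM 5-azacytidine (100%).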

[2] = molecular target: Aldehyde dehydrogenase, mitochondrial (Homo sapiens) (UniProt P05091); experiment: qHTS for Inhibitors of the Aldehyde Dehydrogenase Family (ALDH2) Primary screen (AID 2061308); conditions: ALDH2 enzyme inhibition qHTS, 1536-well; series mostly up to 56 µM;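 also: plate controls were vehicle for no effect and reference inhibitor for full effect; nearly all actives have a fitted effect of over 55% in size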
[3] = molecular target: Retinaldehyde dehydrogenase 3 (Homo sapiens) (UniProt P47895); experiment: qHTS for Inhibitors of the Aldehyde Dehydrogenase Family (ALDH1A3) Primary screen (AID 2061315); conditions: ALDH inhibition qHTS; series mostly up to 56 µM;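 also: plate controls were DMSO vehicle for no effect and reference inhibitor for full effect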

C=C1C(OC(C)=O)C(=O)C2C(C)(C)C(OC(C)=O)CCC2(C)C1CC(OC(C)=O)/C(C)=C/COC(C)=O (configuration not stated)
inactive: activation [1] 17.6% | Potency [2] | Potency [3]

CN1CCN(S(=O)(=O)c2ccc(-c3cnc(N)c(C(=O)Nc4cccnc4)n3)cc2)CC1
inactive: activation [1] -18.8% | Potency [2] | Potency [3]

C=C(C(=O)O)C1CC(O)C2(C)CCCC(=C)C2C1 (configuration not stated)
inactive: activation [1] 3.82% | Potency [2] | Potency [3]

O=C(Nc1ccccc1C(=O)Nc1ccc(CCO)cc1)c1ccc([N+](=O)[O-])cc1
inactive: activation [1] -29.5% | Potency [2] | Potency [3]

Cc1cn2cc(CC(=O)N3CCC4(CC3)CN(Cc3ccc(-n5nccn5)cc3Cl)C4)nc2s1
inactive: activation [1] -8.93% | Potency [2] | Potency [3]

C=C1CCC2[C@@](C)(C(=O)O)CCC[C@@]2(C)[C@@H]1CCc1ccoc1 (some centres not stated)
inactive: activation [1] 1.79% | Potency [2] | Potency [3]

COc1ccc(O[C@@H]2O[C@H](CO)[C@@H](O)[C@H](O)[C@H]2O)cc1OC
inactive: activation [1] -17% | Potency [2] | Potency [3]

COC(=O)C1=CO[C@@H](O[C@@H]2O[C@H](CO)[C@@H](O)[C@H](O)[C@H]2O)[C@H]2[C@@H]1C=C[C@@]21C=C([C@H](C)O)C(=O)O1
inactive: activation [1] 13.4% | Potency [2] | Potency [3]

COC(=O)[C@H](O)[C@H]1C(C)(C)[C@H](OC(=O)C(C)C)[C@@]2(O)C(=O)[C@]1(C)C1CC[C@]3(C)C(CC(=O)O[C@H]3c3ccoc3)[C@]13O[C@@H]32 (some centres not stated)
inactive: activation [1] 6.11% | Potency [2] | Potency [3]

CO[C@H]1O[C@@H]2O[C@@]3(C)CCC4[C@H](C)CCC([C@H]1C)[C@]42OO3 (some centres not stated)
inactive: activation [1] 11.7% | Potency [2] | Potency [3]

OC[C@H]1O[C@H](O[C@]2(CCl)O[C@H](CCl)[C@@H](O)[C@@H]2O)[C@H](O)[C@@H](O)[C@H]1Cl
inactive: activation [1] -5.86% and -10% | Potency [2] | Potency [3]

C=CC1(C)CC2=CCC3C(C)(C(=O)O)CCCC3(C)C2CC1OC(C)=O (configuration not stated)
inactive: activation [1] -14.5% | Potency [2] | Potency [3]

C=C[C@H]1[C@H](O[C@@H]2O[C@H](CO)[C@@H](O)[C@H](O)[C@H]2O)OC=C(C(=O)OC)[C@H]1CC=O
inactive: activation [1] -32.8% | Potency [2] | Potency [3]

CC(=O)OCC1(O)CCC2C(COC3OC(CO)C(O)C(O)C3OC(=O)/C=C/c3ccc(O)cc3)=COC(OC(=O)CC(C)C)C21 (configuration not stated)
inactive: activation [1] 11.5% | Potency [2] | Potency [3]

COc1ccc(C2=CC(=O)OC2Cc2ccc(O)cc2)c(O)c1 (configuration not stated)
inactive: activation [1] -20.6% | Potency [2] | Potency [3]

CS(=O)(=O)N(CC(=O)NCC1CC1)c1cc(C(F)(F)F)ccc1Cl
inactive: activation [1] -13% | Potency [2] | Potency [3]

C/C(=C\CCC1(C)C2CC3C(C2)C31C)C(=O)O (configuration not stated)
inactive: activation [1] 5.36% | Potency [2] | Potency [3]

C=C1CC[C@@H]2[C@](C)(CO[C@@H]3O[C@H](CO)[C@@H](O)[C@H](O)[C@H]3O)[C@H](O)CC[C@@]2(C)[C@@H]1C/C=C1/C(=O)OC[C@H]1O
inactive: activation [1] -8.93% | Potency [2] | Potency [3]

O=C(O)C(Cc1ccccc1)NC(=O)C1CCCN1 (stereo not drawn) (H-Pro-Phe-OH; configuration not given here)
inactive: activation [1] -13.7% | Potency [2] | Potency [3]

C=C(C(=O)O)[C@@H]1CC=C2CCC[C@H](C)[C@@]2(C)C1
inactive: activation [1] -21.4% | Potency [2] | Potency [3]

CSCC[C@H](NC(=O)[C@H](CO)NC(=O)[C@H](CCC(=O)O)NC(C)=O)C(=O)N[C@H](C=O)CC(=O)O (Ac-ESMD-aldehyde)
inactive: activation [1] 12.3% | activity change, negative = inhibition [2] -17.2% [at 11.2 µM] | activity change, negative = inhibition [3] -13.4% [at 11.2 µM]

C=CC1(C)C=C2C(=O)CC3C(C)(C)CCCC3(C(=O)O)C2(O)CC1 (configuration not stated)
inactive: activation [1] -15.3% | Potency [2] | Potency [3]

CN[C@H](C(=O)N[C@H](C(=O)N(C)[C@H](/C=C(\C)C(=O)O)C(C)C)C(C)(C)C)C(C)(C)c1ccccc1
inactive: activation [1] 15.8% | Potency [2] | Potency [3]

C[C@H]1[C@H](C)CC[C@]2(C(=O)O)CC[C@]3(C(=O)O)C(=CCC4[C@@]5(C)CC[C@H](O[C@@H]6O[C@@H](C)[C@H](O)[C@@H](O)[C@H]6O)C(C)(C)C5CC[C@]43C)[C@H]12 (some centres not stated)
inactive: activation [1] -4.58% | Potency [2] | Potency [3]

Reference: PubChem BioAssay (NCATS)
